Laboratory results as given in PubChem BioAssay (EPA / NIEHS).
Inconclusive results are not listed. Active and inactive are the calls of the source. Rule for the calls: active = hit-call score of the fitted dose curve at least 0.9, where 1 is the maximum; inconclusive = response in the unintended direction; inactive = score below 0.9.

The molecules below were run against human Phosphodiesterase 10 (PDE10), PDE10A (gene 10846) (UniProt Q9Y233) (assay: NVS_ENZ_hPDE10: NovaScreen (NVS) Enzymatic Assay for human Phosphodiesterase 10 (PDE10) (AID 2283195)).
human Phosphodiesterase 10 (PDE10), PDE10A (gene 10846), sequence (Q9Y233 whole entry, looked up): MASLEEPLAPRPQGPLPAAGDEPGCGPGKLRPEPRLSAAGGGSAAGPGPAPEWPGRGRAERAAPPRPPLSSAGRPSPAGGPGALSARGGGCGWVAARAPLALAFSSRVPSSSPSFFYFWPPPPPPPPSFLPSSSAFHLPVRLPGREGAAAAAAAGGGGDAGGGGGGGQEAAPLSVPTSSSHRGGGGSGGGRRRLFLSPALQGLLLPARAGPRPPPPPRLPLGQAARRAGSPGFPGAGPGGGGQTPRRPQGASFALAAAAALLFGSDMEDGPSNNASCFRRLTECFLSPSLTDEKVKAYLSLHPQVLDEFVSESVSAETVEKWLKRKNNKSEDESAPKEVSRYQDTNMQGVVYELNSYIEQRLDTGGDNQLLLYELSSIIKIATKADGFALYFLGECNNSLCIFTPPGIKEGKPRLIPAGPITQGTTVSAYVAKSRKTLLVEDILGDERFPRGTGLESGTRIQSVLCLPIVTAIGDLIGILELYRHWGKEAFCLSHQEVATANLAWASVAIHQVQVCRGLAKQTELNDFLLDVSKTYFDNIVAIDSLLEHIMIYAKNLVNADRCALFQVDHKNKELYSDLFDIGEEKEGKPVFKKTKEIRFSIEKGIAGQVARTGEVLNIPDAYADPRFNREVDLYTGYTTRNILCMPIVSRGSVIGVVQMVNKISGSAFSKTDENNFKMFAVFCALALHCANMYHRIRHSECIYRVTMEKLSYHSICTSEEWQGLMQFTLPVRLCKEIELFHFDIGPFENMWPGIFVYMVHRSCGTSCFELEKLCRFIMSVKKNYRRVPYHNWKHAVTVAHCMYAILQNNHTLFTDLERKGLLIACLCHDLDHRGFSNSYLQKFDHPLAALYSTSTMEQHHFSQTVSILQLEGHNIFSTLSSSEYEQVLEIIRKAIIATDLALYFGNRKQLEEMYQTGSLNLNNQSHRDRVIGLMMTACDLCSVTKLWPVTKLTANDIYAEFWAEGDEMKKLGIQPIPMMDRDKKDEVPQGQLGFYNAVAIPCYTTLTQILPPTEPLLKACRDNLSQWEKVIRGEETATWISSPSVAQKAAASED
Description: NVS_ENZ_hPDE10 is a biochemical, single-readout assay that uses extracted gene-proteins in a cell-free assay. Measurements were taken 1 hour after chemical dosing in a 384-well plate.NVS_ENZ_hPDE10 is one of one assay component(s) measured or calculated from the NVS_ENZ_hPDE10 assay. It is designed to make measurements of enzyme activity, a form of enzyme reporter, as detected with fluorescence intensity signals by Fluorescence and electrophoretic mobility shift technology.Data from the assay component NVS_ENZ_hPDE10 was analyzed into 1 assay endpoint. This assay endpoint, NVS_ENZ_hPDE10, was analyzed in the positive analysis fitting direction relative to DMSO as the negative control and baseline of activity. Using a type of enzyme reporter, loss-of-signal activity can be used to understand changes in the enzymatic activity as they relate to the gene PDE10A. Furthermore, this assay endpoint can be referred to as a primary readout, because this assay has produced multiple assay endpoints where this one serves a enzymatic activity function. To generalize the intended target to other relatable targets, this assay endpoint is annotated to the esterase intended target family, where the subfamily is phosphodiesterase.
Binding assays used specific radioligands (tritiated, iodinated) with non-radioactive competitive displacement ligands in agonist or antagonist protocols (as indicated) and various reference compounds and inhibitors to titrate specific binding to receptors and transporters. Most enzyme assays (CYPs, kinases, phosphatases, proteases, HDACs) used recombinant protein and specific substrates (fluorescence mostly, some colorimetric and radioactive) and inhibitors, followed by a biochemical separation of substrate and product. All assays for the biochemical HTS were initially run in duplicate at a single concentration (10 uM for CYP450 assays and 25 uM for all others). Assay-chemical combinations meeting a pre-defined threshold (e.g., 30% inhibition and other criteria defined below) were then run in singleton concentration-response format with maximum concentration of 20 uM for CYPs and 50 uM for all others. Each assay was run with positive and negative controls, and concurrent controls on every plate. The follow-up (secondary) screen tested active chemical-pairs in concentration series, as well as a few additional assays not tested in the primary screen, some selected negative inactives, and several cases re-run in the concentration series for confirmatory purposes.

How did the outcome turn out when N#CCCNCCC#N was run?
The outcome was “inactive”.

Which AC50 does the source give for CC1(C)[C@H](C=C(Cl)Cl)[C@H]1C(=O)OCc1cccc(Oc2ccccc2)c1 here?
Its AC50 is 25 µM (active).

COc1ccccc1NC(=O)CC(C)=O was tested. Which AC50 did it give?
Its AC50 is 7.87 µM (active).

For CCC(CC)CO, which outcome is on record?
The outcome was “inactive”.

Which AC50 does the source give for OCCCO here?
The AC50 was 16.1 µM (active).

For CC(C)(C)c1cc(CCC(=O)OCCSCCOC(=O)CCc2cc(C(C)(C)C)c(O)c(C(C)(C)C)c2)cc(C(C)(C)C)c1O, which outcome is on record?
Its outcome is “inactive”.

Which outcome does the source give for Brc1cc(Br)cc(Br)c1 here?
Its outcome is “inactive”.

Which outcome does the source give for CCCCCCOC(C)=O here?
Its outcome is “inactive”.

Which AC50 does the source give for O=C(c1ccc(OCCN2CCCCC2)cc1)c1c(-c2ccc(O)cc2)sc2cc(O)ccc12 here?
Its AC50 is 25 µM (active).

With CCO[Si](CCC#N)(OCC)OCC as the molecule, how does the outcome read?
Its outcome is “inactive”.

Which AC50 does the source give for CC/C(=C(\c1ccccc1)c1ccc(OCCN(C)C)cc1)c1ccccc1 here?
The AC50 was 22.9 µM (active).

Which outcome does the source give for S=c1[nH][nH]c(=S)s1 here?
The outcome was “inactive”.

CC(O)COCC(C)O (centres undefined) was tested. Which outcome did it give?
Its outcome is “inactive”.

For CCOC(=O)CCCCCCCCC(=O)OCC, which outcome is on record?
Its outcome is “inactive”.
